In the library only some 7.3% were active in any assay of this set; here they are far more common.
VACV Venus inh – inhibitors of vaccinia virus (Venus reporter); Vaccinia virus Venus reporter expression, fluorescence; Potency, µM (titrated, usually from 36.5 µM), for the others: top-dose activity change, negative = inhibition, most hits filed as inhibitors; actives 0.46% (n = 330,000); calls by dose curve; tested in A549 cells; further: potency means the concentration at half of the fitted maximal effect; nearly all actives have a fitted effect of over 30% in size
Vaccinia mCherry – vaccinia inhibition (mCherry reporter); Vaccinia virus mCherry reporter infection, fluorescence; Potency, µM (series often up to 36.5 µM), for inactives: at the highest dose activity change, negative = inhibition, actives largely listed as inhibitors; actives 0.63% (n = 310,000); calls by dose curve; tested in A549 cells; further: potency means the concentration at half of the fitted maximal effect; nearly all actives have a fitted effect of over 35% in size
HCMV inh – inhibitors of human cytomegalovirus | HFF cells, HCMV-luciferase reporter, 72 h; stronger effect = lower value | activity change, negative = inhibition, % at 57.5 µM | actives 4.5% (n = 410,000) | AID 1259415; in the data active means activity change below about -60%; inconclusive means no clear call, values can overlap the other calls; inactive means above about -39%
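Cell-based, HFFs, 1000 cells/well, 16 h 37C; cpds in DMSO + HCMV-luc, MOI 1 PFU/cell; 72 h 37C; OneGlo luminescence after 5 min RT; norm. to buffer vs Salinomycin 10uM.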
HCV inhibitor – inhibitors of hepatitis C virus infection | actives 3.4% (n = 340,000) | Potency, µM (highest dose often 41.8 µM), without a hit: at the highest dose activity change, negative = inhibition, hits mostly inhibitors | Huh7.5.1 HCVcc-Cre infection, luciferase reporter, 44 h | AID 651820; active means well fitted inhibition curve with a large enough effect; inconclusive means small, poorly fitted or top-dose-only effect, or another doubt; inactive means no such curve, though single readings can be large or run the other way; further: potency means the concentration at half of the fitted maximal effect
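1,000 cells/well; 4 h culture; + compound; + HCVcc-Cre (~0.5 moi); 44 h; luciferase substrate, RT 15 min; read 15 sec.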
FMDV inh – blocks foot and mouth disease virus. Potency, µM (top dose mostly 57.9 µM), for inactives: top-dose activity change, negative = inhibition, hits mostly inhibitors. FMDV antiviral cell-based qHTS. actives 1.2% (n = 410,000). AID 1159524; calls by dose curve; tested in HEK293T cells; further: read-out not given here; potency means the concentration at half of the fitted maximal effect; nearly all actives have a fitted effect of over 45% in size
* hit, by the source's call; i = inactive; u = inconclusive; x = no result shown; [ ] = dose if it differs, or a comment. On the % scale 0 is the no-effect control and ±100 the full control effect.

SMILES	VACV Venus inh	Vaccinia mCherry	HCMV inh	HCV inhibitor	FMDV inh
CC(C)(C)c1cc(C(=O)N/N=C/c2ccccc2O)n(-c2ccccc2)n1	u	u	-97*	-6%	-20%
CC(C)(C)c1csc(NC(=O)Cn2cnc3ccccc3c2=O)n1	-7%	i	37	14µM*	-21%
CCN(C(=O)[C@@H]1CCCN1C(=O)c1cccs1)c1nc2cc(Cl)ccc2s1	-16%	-12%	118	10µM*	13%
Cc1ccc2nsnc2c1S(=O)(=O)N(Cc1ccco1)Cc1cc2ccc(C)c(C)c2[nH]c1=O	-6%	-12%	-85*	2%	-21%
CCN(CC)C(=O)C1CCCN(c2ncnc3c2cnn3-c2ccc(Cl)cc2)C1 (configuration not stated)	u	i	-68*	u	20µM*
CC(=O)c1c(C)n(-c2cccc(C)c2)c2ccc(OC(=O)COc3ccccc3)cc12	-1%	-12%	-63*	x	0%
CCOC(=O)C1=CCN(S(=O)(=O)c2ccccc2C)C1c1ccc(Cl)cc1 (configuration not stated)	7%	33%	u	x	0%
Cc1cccc(-c2nnc(SCC(=O)N3c4ccccc4CCc4ccccc43)n2C)c1	-10%	-11%	-70*	u	-6%
CN(C)/C=N/c1c(C#N)cnn1-c1ccccc1	-14%	i	97	-8%	x
COc1ccc(NC(=O)CCCS(=O)(=O)c2nc(-c3ccc(OC)c(OC)c3)cc(C(F)(F)F)n2)cc1OC	-12%[7.34 µM]	-19%[7.34 µM]	-100*	x	32µM*
Cc1c(CCC(=O)NCCCn2ccnc2)c(=O)oc2cc3oc4c(c3cc12)CCCC4	u	-19%	u	u	-12%
CCn1cc(CNC(=O)c2ccc3nc(Cc4ccccc4F)oc3c2)cn1	-14%	-14%	-3	11µM*	-18%
O=C(NC1CCN(S(=O)(=O)c2cccc(F)c2)CC1)c1cccc(F)c1	x	x	-17	2%	-10%
CC1CCCC=CC2CC(OC(=O)CN(C)C)CC2C(O)C=CC(=O)O1 (configuration not stated)	u	u	-98*	0.56µM*	-18%
Cc1cccc(/C(N)=N/OC(=O)N2CCOCC2)c1	u	u	-74*	u	x
O=C(Nc1ccc(Oc2nnc(-c3ccccc3)c3ccccc23)cc1)c1ccccc1	-8%	-6%	-60*	-8%	u
Cc1ccc(OCC(=O)c2c(N)n(C)c(=O)n(C)c2=O)c([N+](=O)[O-])n1	x	x	-9	-5%	-10%
COc1ccc(C(=O)NC2CCCc3ccccc32)c(OC)c1OC (configuration not stated)	5%	5%	29	u	18%
CCN(c1ccccc1)S(=O)(=O)c1ccc(NC(=O)c2cc(=O)c3cc(C)cc(C)c3o2)cc1	-4%	12%	2	x	-18%
Cc1cc2c(NCCc3ccccc3)ncnc2s1	-5%	-14%	-88*	5.6µM*	-20%
Cc1nn(-c2ccccc2)c(C)c1C(=O)OCC(=O)Nc1ccccc1F	x	x	0	u	17%
CCN1CCN(c2ccc(NC(=O)COc3ccc(Cl)cc3C)cc2)CC1	x	x	u	10µM*	u
CCOc1ccc(-c2ccc(/C=C3/C(=N)N4C(C)=CSC4=NC3=O)o2)c([N+](=O)[O-])c1	-1%	-23%	72	-10%	-25%
CC1(C(=O)NC2CCCCC2)CCC(=O)N1Cc1cccnc1 (configuration not stated)	-12%	i	-82*	9%	7%
O=C(COC(=O)c1ccc([N+](=O)[O-])o1)NCc1ccc2c(c1)OCO2	x	x	-83*	2%	-4%
CCOc1cc(NS(=O)(=O)c2ccc(NC(C)=O)cc2)c(OCC)cc1NC(=O)c1cccs1	-27%	u	-79*	3%	0%
N#C[C@H](c1ccccc1)C1CCN(S(=O)(=O)CCCCl)CC1	x	x	-20	x	x
CCOC(=O)C1(C)CCN1C(=O)c1ccc(C)cc1 (configuration not stated)	-27%	i	-2	x	-6%
CCC(C)NC(=O)c1ccc2nc(Cc3ccc(OC)cc3)oc2c1 (configuration not stated)	-21%	-8%[7.34 µM]	5	-5%	31%
